# Results: PubChem BioAssay
# The source made the active and inactive calls. Unless noted, no rule for the calls is given here.
# Columns and labels:
# [1] = tested on: Wnt5a (protein binding on small-molecule microarray); assay: Wnt5a binders on small-molecule microarray, primary screen, biophysical, 635/667 nm fluorescence (AID 1142); settings: 635 nm fluorescence, higher = more signal;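 also: fluorescence read at 667 nm with signal to noise per printed feature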
# [2] = cell viability in Huh7 cells, primary screen, cytotoxicity control for HCV replication inhibitor project, CellTiter-Glo luminescence, basal, 48 h (AID 1143); settings: Huh7 HCV replicon, higher = more signal, called active from +8 up or from −8 down;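 also: Huh7 hepatoma cells carrying a hepatitis C replication reporter with no stimulus; test concentration not given here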
# [3] = P. aeruginosa biofilm formation inhibitors, primary screen, PAO1 strain, BacTiter-Glo luminescence, LB-PBS (AID 1144); settings: 12 h, higher = more signal
# [4] = CREB reporter modulators without forskolin, primary screen, cell-based, PC12, CRE-LacZ reporter, unstimulated (AID 1145); settings: no forskolin, luminescence, 4.5 h, higher = more signal, called active from +8 up or from −8 down
# [5] = CREB reporter modulators under forskolin, primary screen, cell-based, PC12, CRE-LacZ reporter, forskolin-stimulated (AID 1146); settings: luminescence, 4.5 h, higher = more signal, called active from +8 up or from −8 down;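 also: PC12 cells with 6xCRE LacZ reporter stimulated by forskolin 10 µM; beta-galactosidase reporter signal reflecting CREB driven transcription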
# [6] = target: Streptavidin (Streptomyces avidinii) (UniProt P22629); assay: streptavidin binders on small-molecule microarray, primary screen, artefact control for SMM compound annotation, biophysical, 635/667 nm fluorescence (AID 1147); settings: streptavidin binding, higher = more signal;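 also: signal reflects streptavidin binding to arrayed compounds as a control protein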
# Sequence of Streptavidin (Streptomyces avidinii) (P22629 whole entry, looked up): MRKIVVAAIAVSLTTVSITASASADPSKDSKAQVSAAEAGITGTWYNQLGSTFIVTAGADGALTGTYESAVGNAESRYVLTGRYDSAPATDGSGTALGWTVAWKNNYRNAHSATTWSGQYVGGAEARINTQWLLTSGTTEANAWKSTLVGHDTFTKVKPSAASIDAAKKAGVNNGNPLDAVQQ
# [7] = small-molecule binders of probe aInhba, primary screen, biochemical, small-molecule microarray, 635/667 nm fluorescence (AID 1148); settings: higher = more signal;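 also: score merges 667nm spot fluorescence with signal-to-noise for antibody binding to printed compounds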
# [8] = target: Torsin-1A (Homo sapiens) (UniProt O14656); assay: torsin A binders from cell lysate, primary screen, small-molecule microarray, wild-type, 635/667 nm (AID 1149); settings: COS7 hTOR1A-WT lysate, 635 nm fluorescence, higher = more signal
# Sequence of Torsin-1A (Homo sapiens) (O14656 whole entry, looked up): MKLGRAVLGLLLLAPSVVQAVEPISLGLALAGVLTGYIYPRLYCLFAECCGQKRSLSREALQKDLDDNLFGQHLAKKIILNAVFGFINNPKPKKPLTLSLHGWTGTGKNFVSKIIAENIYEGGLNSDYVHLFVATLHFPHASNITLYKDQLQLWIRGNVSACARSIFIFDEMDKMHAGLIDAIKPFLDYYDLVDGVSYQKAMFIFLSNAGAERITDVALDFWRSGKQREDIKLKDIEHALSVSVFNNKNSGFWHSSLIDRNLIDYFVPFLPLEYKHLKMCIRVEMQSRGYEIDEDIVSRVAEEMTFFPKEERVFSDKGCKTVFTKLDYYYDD
# [9] = target: Torsin-1A (Homo sapiens) (UniProt O14656); assay: small-molecule binders of mutant TOR1A in lysate, primary screen, cell lysate, small-molecule microarray, COS7 lysate, 635/667 nm fluorescence (AID 1150); settings: COS7 hTOR1A mutant lysate, 635 nm fluorescence, higher = more signal;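 also: score pools 667 nm emission and signal to noise measuring lysate protein binding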
# [10] = tested on: Sonic hedgehog protein (Shh); assay: small-molecule binders of Shh protein, primary screen, biochemical, small-molecule microarray, 635/667 nm fluorescence (AID 1151); settings: small-molecule microarray binding, 635 nm fluorescence; higher = more signal;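 also: Shh protein binding to compounds spotted on small-molecule microarray slides; score combines spot fluorescence intensity with signal-to-noise across triplicate slides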
Compound,composite z-score [1],z-score [2],z-score [3],z-score [4],z-score [5],composite z-score [6],composite z-score [7],composite z-score [8],composite z-score [9],composite z-score [10]
CC(C)(C)OC(=O)CC[C@]1(C(N)=O)COC(c2ccc(OCCCO)cc2)=N1,0.681,0.0853 (inactive),0.361 (inactive),-0.585 (inactive),-0.438 (inactive),0.248,0.923,0.833,0.493,-0.769
CCN1C(=O)[C@H]2[C@H]3[C@H](O)[C@H](O)CC(=NOCC=C(C)CCC=C(C)C)[C@H]3CC[C@H]2C1=O,0.249,-0.327 (inactive),-0.805 (inactive),-0.0223 (inactive),-0.323 (inactive),-0.298,-0.0471,0.896,0.43,1.77
CN(C)c1ccc(C(O)C2C=CC3C(=O)N(c4ccccc4)C(=O)C3N2Nc2ccccc2F)cc1 (stereo not given),0.0698,-1.3 (inactive),0.136 (inactive),2.56 (inactive),1.03 (inactive),0.557,-0.125,0.221,0.15,-0.378
COc1cccc([C@@H]2Oc3ccc(Br)cc3C(=O)[C@H]2O)c1,0.134,-3.91 (inactive),-0.591 (inactive),4.08 (inactive),0.136 (inactive),0.286,-0.089,0.561,1.1,0.936
CC(C)=C1C(=O)C(c2ccccc2)=C2CN3C(=O)N(CCc4ccccc4)C(=O)[C@]3(Cc3ccc(F)cc3)[C@H]21,-0.506,-0.934 (inactive),-0.00959 (inactive),0.576 (inactive),1.73 (inactive),0.0452,0.205,-2.38,-1.7,-1.74
CS(=O)(=O)CCOC(=O)C1=CC(CCCO)=CC(c2cccs2)N(Cc2cccc(OC(F)(F)F)c2)C=C1C(=O)OCCS(C)(=O)=O (stereo not given),0.141,-3.11 (inactive),0.957 (inactive),4.08 (inactive),0.706 (inactive),1.25,0.245,0.972,0.88,0.37
NCCCCCNC(=O)[C@@H]1C[C@@H]2C(=O)N3CCC[C@H]3C(=O)N2[C@@H]1c1cccc(OCCO)c1,0.369,0.902 (inactive),-0.0862 (inactive),-0.264 (inactive),0.325 (inactive),0.899,1.15,-0.0659,1.36,0.696
O=C(CS)NCCCCCNC(=O)[C@@H]1C[C@@H]2C(=O)N[C@@H](Cc3ccccc3)C(=O)N2[C@@H]1c1ccc(O)cc1,0.835,-0.0984 (inactive),-0.616 (inactive),0.692 (inactive),-0.981 (inactive),-0.859,-0.128,0.489,0.845,0.981
O=C1CCCC2OC12C(O)CCc1ccccc1 (stereo not given),0.154,0.564 (inactive),0.357 (inactive),1.18 (inactive),0.0396 (inactive),0.035,-0.214,0.0994,-0.0582,0.174
COC(=O)c1c(CC[C@@H](CO)NC(=O)N[C@H](Cc2ccccc2)Cn2cc(-c3ccccc3N)nn2)oc(C(C)=O)c1C(=O)OC,-0.0029,-0.145 (inactive),0.41 (inactive),3.84 (inactive),-0.687 (inactive),2.14,0.449,0.481,0.794,0.352
O=C1C[C@@H](O)[C@@H](O)[C@@H]2[C@@H]3C(=O)N(Cc4ccc5c(c4)OCO5)C(=O)[C@@H]3CC[C@@H]12,0.0765,0.136 (inactive),0.00816 (inactive),-0.116 (inactive),0.0785 (inactive),-0.282,-0.149,0.622,0.407,0.698
COc1cccc([C@H]2Oc3ccc(OC)cc3C(=NOC(C)CN3CCCc4nc(C)c(C)cc43)[C@@H]2O)c1 (stereo not given in full),0.35,-0.252 (inactive),1.28 (inactive),2.71 (inactive),-0.0145 (inactive),-0.504,0.0442,0.433,0.27,0.478
CCOC(=O)CCN1C(=O)[C@H]2[C@H]3[C@H](O)[C@H](O)CC(=O)[C@H]3CC[C@H]2C1=O,0.0032,-3.04 (inactive),-0.829 (inactive),0.429 (inactive),-0.236 (inactive),0.275,-0.183,0.269,0.326,0.693
O=C1C[C@@H](O)[C@@H](O)[C@@H]2[C@@H]3C(=O)N(c4cccc(Oc5ccccc5)c4)C(=O)[C@@H]3CC[C@@H]12,0.111,-0.146 (inactive),1.27 (inactive),1.24 (inactive),0.061 (inactive),0.251,0.0227,0.446,0.463,0.521
O=C1[C@H]2[C@H]3[C@H](O)[C@H](O)CC(=NOCc4ccccc4)[C@H]3CC[C@H]2C(=O)N1c1cccc(Oc2ccccc2)c1,0.242,-2.26 (inactive),0.768 (inactive),-0.384 (inactive),-0.271 (inactive),0.293,0.0108,0.294,0.363,1.24
CC(C)C[C@@H]1NC(=O)[C@H]2C[C@@H](C(=O)NCCCCCCN(C)C)[C@@H](c3cccc(OCCO)c3)N2C1=O,0.726,0.069 (inactive),-0.402 (inactive),0.0124 (inactive),-0.995 (inactive),-0.305,-0.0317,1.22,1.32,2.13
O=C(CS)NCCCCCNC(=O)[C@H]1C[C@H]2C(=O)N3CCC[C@H]3C(=O)N2[C@H]1c1cccc(OCCO)c1,0.76,0.0319 (inactive),0.162 (inactive),-0.126 (inactive),0.899 (inactive),0.0654,-0.016,0.581,0.751,1.99
CCOc1ccc(N2C(=O)/C(=C/C=C/c3ccccc3OC)S(=O)(=O)C2c2cccc([N+](=O)[O-])c2)cc1 (stereo not given),-0.0676,-4.29 (inactive),-1.57 (inactive),0.0026 (inactive),-1.2 (inactive),0.27,-0.0596,1.94,0.184,0.37
CC(CCN1CCc2nc(-c3ccccc3)c(-c3ccccc3)cc2C1)=NOC(C)CN1CCCCc2nc(C)c(C)cc21 (stereo not given),0.0802,0.168 (inactive),-0.075 (inactive),-0.147 (inactive),0.0715 (inactive),0.393,-0.0195,0.319,0.278,0.569
N#Cc1ccc(NN2C(C(O)c3cc(C(F)(F)F)cc(C(F)(F)F)c3)C=CC3C(=O)N(c4ccccc4)C(=O)C32)cc1 (stereo not given),0.261,-2.24 (inactive),-0.875 (inactive),0.822 (inactive),-0.389 (inactive),1.39,0.231,1.43,1.06,-0.0099
COC(=O)CC=C[C@@H](C)[C@@H](C=NO[C@H](C)c1cn([C@@H]2COC[C@H]2O)nn1)OC,0.0282,0.324 (inactive),-1.66 (inactive),0.518 (inactive),-0.0094 (inactive),0.521,-0.159,0.73,0.863,0.76
Cc1ccc(S(=O)(=O)N[C@@H]2COC(=O)[C@H](C)COC(=O)CC=C[C@H]2C)cc1,0.0114,0.405 (inactive),0.317 (inactive),0.0676 (inactive),-0.262 (inactive),0.134,-0.224,1.06,0.615,1.91
CC(C)NC(=O)[C@@H]1c2ccccc2C(=O)N(CC23CC4CC(CC(C4)C2)C3)[C@H]1c1ccc(CO)cc1,0.0678,-4.06 (inactive),-2.1 (inactive),-0.0259 (inactive),-0.607 (inactive),0.969,0.0569,0.508,0.561,1.54
COCCOC(=O)N1C(=O)[C@@]2(c3cc(C#CC4(O)CCCCCC4)ccc31)[C@H](c1ccc(OCCO)cc1)N1[C@H](c3ccccc3)[C@H](c3ccccc3)OC(=O)[C@H]1[C@@H]2C(=O)NC[C@H](O)c1ccccc1,0.524,-5.42 (inactive),-0.903 (inactive),-0.61 (inactive),0.753 (inactive),0.246,0.0658,0.225,0.514,1.23
CCCC[C@@H]1C[C@H]1[C@@H](NS(=O)(=O)c1cccc2cccnc12)c1ccc(-c2ccccc2)cc1,-0.0366,-0.325 (inactive),-1.02 (inactive),0.204 (inactive),1.62 (inactive),0.731,0.134,-0.199,-0.199,-1.66
CCN1C(=O)[C@H]2[C@H]3[C@H](O)[C@H](O)CC(=NOCc4ccccc4)[C@H]3CC[C@H]2C1=O,-0.0887,0.856 (inactive),-0.784 (inactive),0.25 (inactive),-0.332 (inactive),0.201,-0.189,0.171,0.46,0.109
CCOC(=O)NN=C1C[C@@H](O)[C@@H](O)[C@@H]2[C@@H]3C(=O)N(CC)C(=O)[C@@H]3CC[C@@H]12,-0.0087,0.225 (inactive),-0.0164 (inactive),-0.205 (inactive),0.104 (inactive),-0.124,-0.324,0.0252,-0.0727,0.784
O=C1[C@H]2[C@H]3[C@H](O)[C@H](O)CC(=NOCc4ccccc4)[C@H]3CC[C@H]2C(=O)N1C[C@@H]1CCCO1,0.171,-0.34 (inactive),0.282 (inactive),-0.298 (inactive),-0.471 (inactive),0.295,-0.0963,0.95,0.119,0.135
COc1ccc([Si](C)(C)[C@H]2[C@H](CC(=O)N3CCC[C@H]3CO)O[C@@]3(C(=O)N(Cc4cccc(N5C(=O)COc6ccccc65)c4)c4ccccc43)[C@@H]2C)cc1,0.156,-2.16 (inactive),-0.201 (inactive),7.18 (inactive),-1.22 (inactive),0.0527,-0.157,0.419,0.889,1.92
